# Measurements as given in publication PMC4336329 (PLoS ONE, 2015).
# The whole screen tested about 310,000 compounds, of which about 2,200 (0.71%) showed an effect of 50% or more. The effect is printed as a negative number. Shown is part of a subset that was picked to be rich in strong results.
# Target: human ether-à-go-go-related gene (hERG) potassium channel (human, UniProt Q12809)
# Test: primary screen, population patch clamp on CHO cells stably expressing hERG; higher = less effect of the substance
# Sequence of human ether-à-go-go-related gene (hERG) potassium channel (Q12809 whole entry, looked up): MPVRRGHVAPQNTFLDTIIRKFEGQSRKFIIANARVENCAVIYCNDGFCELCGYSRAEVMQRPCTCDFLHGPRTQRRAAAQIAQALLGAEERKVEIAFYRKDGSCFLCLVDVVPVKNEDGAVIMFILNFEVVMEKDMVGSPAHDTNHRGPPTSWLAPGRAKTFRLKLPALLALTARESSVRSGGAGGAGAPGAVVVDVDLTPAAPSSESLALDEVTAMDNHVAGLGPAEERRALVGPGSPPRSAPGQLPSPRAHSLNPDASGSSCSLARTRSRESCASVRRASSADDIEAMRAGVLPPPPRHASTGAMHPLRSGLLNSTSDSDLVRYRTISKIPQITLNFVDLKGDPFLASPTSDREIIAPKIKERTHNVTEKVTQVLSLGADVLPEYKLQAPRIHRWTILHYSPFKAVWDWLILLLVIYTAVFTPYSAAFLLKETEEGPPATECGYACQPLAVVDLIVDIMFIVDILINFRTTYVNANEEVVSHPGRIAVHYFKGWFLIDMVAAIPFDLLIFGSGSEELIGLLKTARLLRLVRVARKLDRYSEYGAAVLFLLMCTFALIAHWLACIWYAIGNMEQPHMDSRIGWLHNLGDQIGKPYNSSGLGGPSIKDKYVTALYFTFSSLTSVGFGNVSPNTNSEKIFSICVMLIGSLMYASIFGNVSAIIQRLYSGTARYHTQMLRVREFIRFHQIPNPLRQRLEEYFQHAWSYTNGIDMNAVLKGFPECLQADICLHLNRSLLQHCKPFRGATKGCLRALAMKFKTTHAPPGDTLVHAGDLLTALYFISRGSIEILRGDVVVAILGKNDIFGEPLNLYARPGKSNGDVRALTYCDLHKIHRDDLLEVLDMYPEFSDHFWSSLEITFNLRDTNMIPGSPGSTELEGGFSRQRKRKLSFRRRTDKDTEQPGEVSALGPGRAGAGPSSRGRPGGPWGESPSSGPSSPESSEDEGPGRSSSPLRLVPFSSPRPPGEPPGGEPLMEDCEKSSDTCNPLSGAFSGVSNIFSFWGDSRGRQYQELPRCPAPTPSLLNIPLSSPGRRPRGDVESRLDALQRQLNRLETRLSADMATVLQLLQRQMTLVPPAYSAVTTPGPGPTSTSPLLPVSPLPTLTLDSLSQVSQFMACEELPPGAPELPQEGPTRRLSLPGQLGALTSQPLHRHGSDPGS
row,Compound,"hERG current change (%, negative = inhibition) at 1uM [%]"
1,Cc1csc(SC(C)C(=O)NC2CCCCC2C)n1 (centres unmarked),7.18
2,COc1ccccc1/C=C(/NC(=O)c1ccccc1)C(=O)NCCCn1ccnc1,13.6
3,CCCCCn1c(CN2CCN(C)CC2)nc2c1c(=O)n(C)c(=O)n2C,-5.24
4,C/C(CC(=O)Nc1cccc(Cl)c1Cl)=N\NC(=O)c1ccccc1C,8.35
5,CCCn1c(=N)c(C(=O)NCc2ccc3c(c2)OCO3)cc2c(=O)n3cccc(C)c3nc21,-67.3
6,CC(=O)Nc1ccc(-c2nnn(CC(=O)c3ccccc3)n2)cc1Cl,8.22
7,COC(=O)C(C)NC(=S)N1CC2C[C@@H](C1)Cn1c2cccc1=O (some centres unmarked),15.6
8,NC(=O)COC(=O)c1ccc2c(c1)C(=O)N(Cc1ccco1)C2=O,9.91
9,Cc1ccc(C(=O)N/C(=C\c2cccs2)C(=O)NCc2ccncc2)cc1,-38.5
10,Cc1ccccc1NC(=O)NCCc1ccc(Cl)cc1,8.42
11,Fc1cccc(Cc2noc(CN3CCCN(C4Cc5ccccc5C4)CC3)n2)c1,-86.9
12,COc1cccc(C2CCCN2Cc2nc(CC3CC3)no2)c1 (centres unmarked),14.5
13,C/C(N)=C(/C#N)C(=O)CSc1nc2ccc(C)cc2[nH]1,11
14,CCOC(=O)N1CCN(C(=O)CSCC(=O)Nc2nc(-c3ccc(C)cc3)cs2)CC1,1.87
15,O=C(c1ccco1)N1C(=O)c2cccc3c(S(=O)(=O)N4CCCC4)ccc1c23,6.3
16,CCOc1ccc(CC(=O)NNC(=S)NC2CCCCC2)cc1OCC,7.2
17,Cc1cc(C)nc(SCC(=O)c2ccc(O)c(O)c2)n1,16
18,COc1cc2c(cc1OC)/C(=C/C#N)NC(C)(C)C2,7.09
19,O=C(CSCc1ccccc1)N/N=C/c1cc2c(cc1Br)OCO2,8.61

row,Compound,"hERG current change (%, negative = inhibition) at 1uM [%]"
1,COc1ccc(NC(=O)C/C(C)=N/NC(=O)C(=O)NC2CCCCC2)c(OC)c1,-3.65
2,O=C(NCC(=O)N1CCCCCC1)c1ccc(OC(F)F)cc1,10.4
3,CCOC(=O)C1(Cc2ccccc2)CCN(Cc2cn[nH]c2-c2ccccc2)CC1,1.58
4,CCn1c(CNC(=O)c2ccc(OC)c(OC)c2)nnc1SCC(=O)Nc1ccc(OC)cc1,6.99
5,COc1ccccc1N1CCN(C(=O)c2cc(=O)c3ccc(C)cc3o2)CC1,1.21
6,CC1CCCC(N2CCN(C(=O)c3cccc(F)c3)CC2)C1.O=C(O)C(=O)O (centres unmarked),8.59
7,O=C(Nc1ccccc1C(=O)N1CCCCCC1)c1ccccc1Cl,13.6
8,O=C(c1cccc(C(F)(F)F)c1)C1CCCN(Cc2cccn2-c2ncccn2)C1 (centres unmarked),-105
9,Cl.c1ccc(COc2ccccc2CNC23CC4CC(CC(C4)C2)C3)cc1,-73.8
10,COC(=O)[C@@H]1C[C@]2(OC(=O)c3ccccc3)C=CC(=O)C[C@@H]2N1C(=O)OCc1ccccc1,11.9
11,COc1ccccc1/C=C/CN1CCC(CO)(Cc2ccccc2)CC1,0.366
12,Cc1cc(N2CCN(c3ccccc3Cl)CC2)n2cc(-c3ccccc3)nc2n1,-2.03
13,COc1ccc(-c2[nH]ncc2CN(C)C(C)c2ccncn2)c(F)c1 (centres unmarked),1.94
14,O=S(=O)(c1ccccc1)N(CC(O)CN1CCOCC1)c1ccccc1 (centres unmarked),9.04
15,Cn1c(-c2ccccc2)cnc1NCc1ccc(-c2ccccc2)cc1.O=C(O)C(=O)O,11
16,CCN1/C(=C/c2cc[n+](C)cc2)C=Cc2cc(C)ccc21.[I-],-55.5
17,CCOC(=O)C1CCN(C(=O)Cn2cc(C(=O)C3CC3)c3ccccc32)CC1,13.4
18,C=CC[C@@H](C)CC(=O)C(CCCN=[N+]=[N-])SOOc1ccccc1 (some centres unmarked),11.2
19,Cc1cccn2c(=O)c3cc(S(=O)(=O)c4ccccc4)c(=N)n(CC4CCCO4)c3nc12 (centres unmarked),7.88

row,Compound,"hERG current change (%, negative = inhibition) at 1uM [%]"
1,CNC(=O)c1ccccc1NC(=O)c1ccc(C)c(S(=O)(=O)N2CCCCC2)c1,-2.21
2,Cc1ccc(S(=O)(=O)N2CCN(C(=O)CCC(=O)N3CCc4ccccc43)CC2)cc1,3.11
3,CC1(C)CC(=O)c2cc(OCC(=O)NCCCN3CCN(c4ccc(F)cc4)CC3)ccc2O1,-60.3
4,Brc1ccc2c(c1)C(OC1CN3CCC1CC3)c1ccccc1CS2.O=C(O)/C=C\C(=O)O (centres unmarked),-27.6
5,CC(CCc1ccccc1)NCC(O)c1cccc([N+](=O)[O-])c1.Cl (centres unmarked),-8.42
6,O=C(c1cc(-c2ccc(O)cc2)on1)N1CCCc2ccccc21,8.9
7,COc1ccc(Nc2nnc(Cc3ccccc3)c(=O)[nH]2)c(OC)c1,8.03
8,CC1CCc2c(sc(NC(=O)C(=O)NCc3ccco3)c2C#N)C1 (centres unmarked),-63.6
9,Clc1ccc2nc(C3CCN(Cc4nnnn4C4CCCCC4)CC3)[nH]c2c1,-16.2
10,O=C(/C=C/c1c(Cl)cccc1Cl)N1CCN(c2ncccn2)CC1,-53
11,CC(CN1C(C)CCCC1C)OC(=O)c1ccccc1Br.Cl (centres unmarked),4.15
12,O=C(NCCc1ccccc1)C1CCC(=O)N(Cc2ccc(Cl)cc2)C1 (centres unmarked),5.85
13,COc1ccc(NC(=O)CCN2CCN(S(=O)(=O)c3ccc(Cl)cc3)CC2)cc1,2.03
14,COc1ccc(NC(=O)Nc2nnc(-c3ccco3)s2)cc1,12.3
15,COc1ccc(OC)c(CN2CCC(N3CCC(C(=O)NC4CC4)CC3)CC2)c1,4.7
16,Fc1ccccc1NC(=S)N1CCN(C/C=C/c2ccccc2)CC1,7.89
17,CCCCN(C)C(=O)c1nc2ccccn2c1CN1CCN(C/C=C/c2ccccc2)CC1,-80.8
18,CN1CC(=O)Nc2ccc([N+](=O)[O-])cc2C1=O,17.6
